# This is a sample that favours compounds with a hit; in the whole collection about 3.5% have one here.
# Rv3671c inh: inhibitors of M. tuberculosis serine protease Rv3671c | P9WHR9 | inhibition, % at 5.96 µM | actives 0.048% (n = 320,000); in the data active = inhibition above about 38%;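 also: extracellular domain of Rv3671c used as enzyme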
# GDH-TPI counter: GDH-TPI coupled enzyme inhibition counter-screen | GDH-TPI coupled enzyme counterscreen, NADH absorbance | inhibition, % at 4.8 µM | actives 1.2% (n = 360,000) | AID 588335; in the data active = inhibition above about 30%
# Mtb UGM inh: blocks M. tuberculosis UGM enzyme. purified UGM, fluorescence polarization probe displacement. inhibition, % at 10 µM. actives 0.06% (n = 320,000); in the data active = inhibition above about 10%, passing the limit was not always enough
# Target sequence (P9WIQ1 whole entry, looked up): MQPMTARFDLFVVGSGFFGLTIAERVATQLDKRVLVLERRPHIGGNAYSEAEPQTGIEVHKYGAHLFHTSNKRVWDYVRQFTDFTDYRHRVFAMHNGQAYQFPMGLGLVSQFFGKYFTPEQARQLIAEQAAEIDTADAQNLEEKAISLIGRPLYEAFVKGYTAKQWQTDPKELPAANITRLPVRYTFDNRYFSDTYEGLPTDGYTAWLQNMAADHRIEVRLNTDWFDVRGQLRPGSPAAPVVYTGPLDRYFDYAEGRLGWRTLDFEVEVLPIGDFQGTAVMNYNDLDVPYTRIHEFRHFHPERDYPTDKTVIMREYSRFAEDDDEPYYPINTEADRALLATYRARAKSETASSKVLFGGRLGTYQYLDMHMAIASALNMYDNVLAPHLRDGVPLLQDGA
# Mtb FBA inh: Mtb fructose-bisphosphate aldolase inhibition | AID 588726 | purified M. tuberculosis FBA, fluorescence read-out | inhibition, % at 1 µM | actives 2.3% (n = 360,000); in the data active = inhibition above about 27%
# A number is an active result; – = inactive; · = no result shown; + = active, no number.
SMILES,Rv3671c inh,GDH-TPI counter,Mtb UGM inh,Mtb FBA inh
CCC(C)(C(=O)Nc1ccc2c(c1)OCCO2)N(C(C)=O)c1ccc(C(N)=O)cc1 (centres undefined),–,32,–,–
COc1cc(/C=C2\S/C(=N/S(=O)(=O)c3ccccc3)NC2=O)c([N+](=O)[O-])cc1OC,–,43,–,–
Cc1ccc(-c2nc3cc(C)c(Br)c(C)n3c2CC(C)(C)C)cc1,·,·,·,–
O=C(NC1CC1)c1[nH]c(C(F)(F)F)nc1-c1ccccc1,·,·,·,–
C[C@@H]1CN([C@@H](C)CO)C(=O)CCCn2nncc2CO[C@H]1CN(C)C(=O)Nc1cccc2ccccc12,·,–,·,28.6
CCOC(=O)[C@@H](NC(=O)/C=C/[C@H]1O[C@@H](n2ccc(=O)[nH]c2=O)[C@H](O)[C@@H]1O)C(C)C,·,·,·,–
CC(=O)N1N=C(c2ccc(C)o2)CC1c1ccc(F)cc1 (centres undefined),–,71,–,–
COc1cccc(/C(O)=C2/C(=O)C(=O)N(Cc3cccnc3)C2c2ccco2)c1 (centres undefined),–,–,–,–
CC(C)C(N)c1csc(Nc2ccc(C(=O)c3ccccc3)cc2)n1 (centres undefined),·,–,·,–
CCOc1ccc(CCNC(=O)CSc2n[nH]c(N)n2)cc1OCC,–,–,–,–
COc1cc2c(cc1OC)n(CC(=O)NC1CCCCCC1)n1c(C)cc(=O)nc21,–,–,–,113.4
N#CCCN(C(=O)COC(=O)C1CCN(S(=O)(=O)c2ccccc2C(F)(F)F)CC1)c1ccccc1,·,–,·,–
O=C(N/N=C/c1cc2cc3c(cc2nc1Cl)OCO3)c1ccncc1,–,69,–,–
N#Cc1cnn2ccc(-c3ccc4c(c3)CCC4)nc12,–,–,–,141
COc1ccc(CCN2C(=S)N(C)C(=O)C2CC(=O)Nc2ccc(OC)cc2)cc1 (centres undefined),–,–,–,–
COc1ccccc1C=NN=C1c2ccccc2-c2ccccc21,·,–,·,–
CCC(NC(=O)OCc1ccccc1)C(=O)Oc1ccc2ccc(=O)oc2c1 (centres undefined),–,–,–,+
CC1=C(/C=C/C(C)=C/C=C/C(C)=C/C(=O)Nc2ccc(O)cc2)C(C)(C)CCC1,–,35,–,–
N#Cc1nc(-c2cccs2)oc1NCCN1CCOCC1,–,31.6,–,194.9
O=C(CCN1C(=O)c2ccccc2C1=O)C1=NN[C@@H]2C(=O)N(c3ccc4c(c3)OCO4)C(=O)[C@H]12,–,–,–,–
O=c1[nH]c(=O)c2[nH]c(=S)n(-c3ccccc3)c2[nH]1,·,–,·,–
O=C(N/N=C/c1ccc(O)cc1)c1ccc(COc2cc(Cl)ccc2Cl)o1,–,35,–,–
C=CCN1C(=O)c2cccc3c(N4CCCCC4)ccc(c23)C1=O,–,–,–,–
O=C(CN1C(=O)S/C(=C\c2cccs2)C1=O)Nc1ccc(O)cc1C(=O)O,–,43.9,–,–
O=C(NC1=NCCS1)C1CCN(S(=O)(=O)c2ccccc2C(F)(F)F)CC1,–,–,–,–
SMILES,Rv3671c inh,GDH-TPI counter,Mtb UGM inh,Mtb FBA inh
COc1cc(/C=N/Nc2ccc(S(N)(=O)=O)cc2[N+](=O)[O-])cc(OC)c1O,–,42,–,–
Cn1c(=O)c([N+](=O)[O-])c(-n2cnc3ccccc32)c2ccccc21,–,–,–,–
CCCCOC(=O)c1ccccc1C(=O)OCCCC,–,–,–,–
CCCC(C(=O)Nc1ccc(C)c(S(=O)(=O)N2CCOCC2)c1)c1ccccc1 (centres undefined),–,–,–,–
C/C(=N\OC(=O)c1ccc(Br)cc1)c1ccccn1,–,31.0,–,–
CCCCn1c(N)c(N(C(=O)CSc2nnnn2-c2ccccc2C)C2CCCC2)c(=O)[nH]c1=O,·,–,·,–
O=C(Cn1c(=O)c2cccn2c2cccnc21)N1CCN(c2ccc(Cl)cc2)CC1,–,–,–,–
Cc1ccc2nc3c(cc(C#N)c(=O)n3-c3nccs3)c(=O)n2c1,–,–,–,+
Cc1nc(CC(=O)c2ccc(O)c(C)c2O)cs1,–,59,–,–
CSc1ncccc1C(=O)N1CCCC(CCC(=O)NCc2ccc(F)c(F)c2)C1 (centres undefined),–,–,–,–
CC1(C(=O)Nc2ccc(Cl)c(Cl)c2)CCN1Cc1ccccc1OC(F)F (centres undefined),·,–,·,–
COc1ccc(-[n+]2c(-c3ccccc3)cc(-c3ccc(C)cc3)cc2-c2ccccc2)cc1,–,–,–,–
Cn1c(NC(=O)/C=C/c2ccccc2)cc(=O)n(C)c1=O,–,62,–,–
CCOC(=O)c1[nH]c2cc3c(cc2c1NC(=O)CN1CCC(C)CC1)OCO3,–,–,–,153
Cc1nnc(C)n1/N=C/c1ccc(-c2ccccc2Cl)o1,–,46,–,–
COC(=O)C(C(=O)OC)=C(/C=C/N(C)C)N(C)C,–,37.6,–,–
Oc1oc(-c2ccccc2)nc1C=NCc1ccccc1,–,49,–,–
N#Cc1cn(-c2cccc(C(F)(F)F)c2)c(=O)[nH]c1=O,–,–,–,–
Cc1cccc(C(=O)OCC(=O)c2csc(N3CCCCC3)n2)c1[N+](=O)[O-],–,36,–,–
CC(C)C(=O)N1CCN(c2ccccc2NC(=O)c2ccco2)CC1,–,–,–,–
COc1ccc(C(=O)NNC(=S)NC(=O)c2cccc([N+](=O)[O-])c2)cc1,–,35.2,–,–
O=C(c1ccncc1)c1ccc(NS(=O)(=O)c2ccc(Br)s2)cc1,–,39,–,–
CCOC(=O)C(C(=O)OCC)C1N=C(N)N=C2Oc3ccccc3N21 (centres undefined),–,49,–,–
O=C(O)c1ccc(N/N=C/C2=C(N3CCOCC3)C(=C\c3ccccc3)/CC2)cc1,–,–,–,–
CC(C)(C)c1ccc(C(=O)NCCC(=O)Nc2cc(Cl)ccc2N2CCOCC2)cc1,–,–,–,–
SMILES,Rv3671c inh,GDH-TPI counter,Mtb UGM inh,Mtb FBA inh
COc1ccc(C(=O)OC(C)CN2CCOCC2)cc1OC (centres undefined),–,–,–,121
COc1cc(/C=N/Nc2nn3cnnc3c3ccccc23)ccc1O,–,31.8,–,–
CCOc1ccccc1-n1c(=S)sc2c(=O)n(-c3ccc(C)cc3)c(=S)[nH]c21,–,–,–,–
C[C@@H](NC(=O)c1nc[nH]c1C(=O)N(C)Cc1ccccc1)c1ccccc1,–,–,–,–
CS(=O)(=O)Nc1ccc(C2=NN(S(C)(=O)=O)C(c3ccc4c(c3)OCO4)C2)cc1 (centres undefined),–,–,–,141
CCOc1cc(CN2CCN(c3ccc(C(C)=O)cc3)CC2)ccc1OC,–,38,–,–
CCOC(=O)Cc1nnc(NC(=O)CCc2ccccc2)s1,–,–,–,–
O=C(NC1CCCCC1)C1CC(=O)N(c2cccc([N+](=O)[O-])c2)C1 (centres undefined),–,–,–,–
CC(Oc1ccccc1)C(=O)N1CCN=C1SCc1ccc(F)cc1 (centres undefined),–,–,–,–
Cc1cc(C)n2cc(CSc3nnnn3-c3ccccc3C)nc2n1,–,–,–,–
COc1ccc(CCNC(=O)Nc2ccc3c(c2)c(=O)n(C)n3Cc2ccc(F)cc2)cc1OC,·,–,·,117.9
COc1cc(/C=N/Nc2nc3ccccc3[nH]2)ccc1O,–,49.6,–,–
COCCNC(=O)c1c(N)n(CCC(C)C)c2nc3ccccc3nc12,–,–,–,120.7
CC(=O)N1c2ccc(Cl)cc2C2OCCC2C1c1ccco1 (centres undefined),–,–,–,–
Cc1ccc(C(=O)N/N=C/c2ccc3c(c2)OCO3)o1,–,40.5,–,–
COc1cc(/C=C(/C(=O)c2cccs2)c2nc3ccccc3[nH]2)cc(OC)c1O,–,43.4,–,–
Cc1ccc(-c2nc3c(c(=O)c4ccccc4n3C)c(=O)n2Cc2ccco2)cc1,–,32.4,–,–
N#C/C(=C(\O)c1cc(Cl)sc1Cl)c1nc2ccccc2[nH]1,–,39,–,–

# Source: PubChem
